Data as given in PubChem BioAssay AID1159580 (chemical genetic matrix, 2015).
In all, about 5,500 compounds went through this assay and about 2,000 (36%) were called active. Not shown: some 18% with an inconclusive outcome. No stated cut-off is given here; in the data, active means normalized growth mostly below about 0.91 (no sharp cut-off); inconclusive means no clear call, values can overlap the other calls; inactive means mostly above about 0.92. The list shows a part of the results.

Assay: chemical genetic growth profiling, strain panel (AID 1159580);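 further: tested at 20 µM; growth read once vehicle control cultures reached saturation at 30 °C; 1 = growth at the plate median or of vehicle wells; lower values mean less growth of the strain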
Details: S. cerevisiae deletion strains, growth OD
[1] = locus YAL021C, strain ccr4, active compounds read low
[2] = locus YAL026C, strain drs2, active compounds read low
[3] = locus YAL030W, strain snc1, active compounds read low
[4] = locus YAL040C, strain CLN3, active compounds read low
[5] = locus YBL061C, strain skt5, active compounds read low
[6] = locus YBR009C, strain hhf1, active compounds read low
[7] = locus YBR023C, strain chs3, active compounds read low
[8] = locus YBR171W, strain sec66, active compounds read low
[9] = locus YBR231C, strain swc5, active compounds read low
[10] = locus YBR279W, strain paf1, active compounds read low
[11] = locus YCL011C, strain gbp2, active compounds read low
[12] = locus YCL016C, strain dcc1, active compounds read low
[13] = locus YCL061C, strain MRC1 (second series), active compounds read low
[14] = locus YCL069W, strain vba3, active compounds read low
[15] = locus YCR088W, strain abp1, active compounds read low
[16] = locus YDL005C, strain med2, active compounds read low
[17] = locus YDL040C, strain nat1, active compounds read low
[18] = locus YDR001C, strain nth1, active compounds read low
[19] = locus YDR069C, strain doa4, active compounds read low
[20] = locus YDR137W, strain rgp1, active compounds read low
[21] = locus YDR150W, strain NUM1, active compounds read low
[22] = locus YDR159W, strain sac3, active compounds read low
[23] = locus YDR297W, strain sur2, active compounds read low
[24] = locus YDR334W, strain swr1, active compounds read low
[25] = locus YDR335W, strain msn5, active compounds read low
[26] = locus YDR363W, strain ESC2, active compounds read low
[27] = locus YDR392W, strain spt3, active compounds read low
[28] = locus YEL003W, strain gim4, active compounds read low
[29] = locus YEL037C, strain rad23, active compounds read low
[30] = locus YEL061C, strain CIN8 (second series), active compounds read low
[31] = locus YER002W, strain NOP16, active compounds read low
[32] = locus YER015W, strain faa2, active compounds read low
[33] = locus YER016W, strain bim1, active compounds read low
[34] = locus YER111C, strain swi4, active compounds read low
[35] = locus YER155C, strain BEM2 (second series), active compounds read low
[36] = locus YFR010W, strain ubp6, active compounds read low
[37] = locus YGL167C, strain pmr1, active compounds read low
[38] = locus YGL173C, strain kem1, active compounds read low
[39] = locus YGL227W, strain vid30, active compounds read low
[40] = locus YGL240W, strain doc1, active compounds read low
[41] = locus YGL253W, strain hxk2, active compounds read low
[42] = locus YGR078C, strain PAC10, active compounds read low
[43] = locus YHR013C, strain ard1, active compounds read low
[44] = locus YHR027C, strain rpn1, active compounds read low
[45] = locus YHR030C, strain SLT2, active compounds read low
[46] = locus YHR079C, strain IRE1, active compounds read low
[47] = locus YHR142W, strain chs7, active compounds read low
[48] = locus YJL092W, strain hpr5, active compounds read low
[49] = locus YJL095W, strain BCK1 (second series), active compounds read low
[50] = locus YJL095W, strain BCK1, active compounds read low
[51] = locus YJL115W, strain asf1, active compounds read low
[52] = locus YJL129C, strain trk1, active compounds read low
[53] = locus YJL154C, strain vps35, active compounds read low
[54] = locus YJL164C, strain tpk1, active compounds read low
[55] = locus YJL166W, strain qcr8, active compounds read low
[56] = locus YJR066W, strain TOR1, active compounds read low
[57] = locus YJR075W, strain HOC1, active compounds read low
[58] = locus YKL160W, strain elf1, active compounds read low
[59] = locus YKR026C, strain gcn3, active compounds read low
[60] = locus YKR091W, strain srl3, active compounds read low
[61] = locus YLL001W, strain dnm1, active compounds read low
[62] = locus YLL026W, active compounds read low
[63] = locus YLL041C, strain sdh2, active compounds read low
[64] = locus YLR027C, strain aat2, active compounds read low
[65] = locus YLR113W, strain HOG1, active compounds read low
[66] = locus YLR221C, strain rsa3, active compounds read low
[67] = locus YLR258W, strain gsy2, active compounds read low
[68] = locus YLR262C, strain YPT6 (second series), active compounds read low
[69] = locus YLR320W, strain mms22, active compounds read low
[70] = locus YLR342W, strain FKS1, active compounds read low
[71] = locus YLR357W, strain rsc2, active compounds read low
[72] = locus YLR370C, strain arc18, active compounds read low
[73] = locus YLR384C, strain iki3, active compounds read low
[74] = locus YML120C, strain ndi1, active compounds read low
[75] = locus YMR058W, strain fet3, active compounds read low
[76] = locus YMR125W, strain sto1, active compounds read low
[77] = locus YMR129W, active compounds read low
[78] = locus YMR205C, strain PFK2, active compounds read low
[79] = locus YMR231W, strain pep5, active compounds read low
[80] = locus YMR307W, strain GAS1, active compounds read low
[81] = locus YNL071W, strain lat1, active compounds read low
[82] = locus YNL153C, strain GIM3, active compounds read low
[83] = locus YNL175C, strain NOP13, active compounds read low
[84] = locus YNL183C, strain NPR1, active compounds read low
[85] = locus YNL197C, strain WHI3, active compounds read low
[86] = locus YNL209W, strain ssb2, active compounds read low
[87] = locus YNL224C, strain SQS1, active compounds read low
[88] = locus YNL248C, strain rpa49, active compounds read low
[89] = locus YNL322C, strain KRE1 (second series), active compounds read low
[90] = locus YNL322C, strain KRE1, active compounds read low
[91] = locus YNR049C, strain mso1, active compounds read low
[92] = locus YOR001W, strain rrp6, active compounds read low
[93] = locus YOR070C, strain gyp1, active compounds read low
[94] = locus YOR080W, strain dia2, active compounds read low
[95] = locus YOR083W, strain WHI5 (second series), active compounds read low
[96] = locus YOR083W, strain WHI5, active compounds read low
[97] = locus YOR106W, strain vam3, active compounds read low
[98] = locus YOR231W, strain MKK1, active compounds read low
[99] = locus YOR265W, strain rbl2, active compounds read low
[100] = locus YOR270C, strain vph1, active compounds read low
[101] = locus YOR290C, strain snf2, active compounds read low
[102] = locus YPL051W, strain arl3, active compounds read low
[103] = locus YPL055C, strain LGE1, active compounds read low
[104] = locus YPL078C, strain atp4, active compounds read low
[105] = locus YPL106C, strain sse1, active compounds read low
[106] = locus YPL240C, strain hsp82, active compounds read low
[107] = locus YPL241C, strain CIN2, active compounds read low
[108] = locus YPL256C, strain CLN2, active compounds read low

Measured: normalized growth

Cc1cn[nH]c1
active: locus YDR195W, strain ref2 1.16 [resistant]
inactive: [1] 1.05 | [2] 1.02 | [3] 1.03 | [4] 0.992 | [5] 1.02 | [6] 1.02 | [7] 1.03 | [8] 1.04 | [9] 1.04 | [10] 1.02 | [11] 1.02 | [12] 1.02 | [13] 0.99 | [14] 1.03 | [15] 1.01 | [16] 1.03 | [17] 1.01 | [18] 1.01 | [19] 1.06 | [20] 1.01 | [21] 0.986 | [22] 0.99 | [23] 1.02 | [24] 1.03 | [25] 1.02 | [26] 1.02 | [27] 1.1 | [28] 1.02 | [29] 1.01 | [30] 1.01 | [31] 1.01 | [32] 1.02 | [33] 1.01 | [34] 1.02 | [35] 1.13 | [36] 1.05 | [37] 1.02 | [38] 1.01 | [39] 1.01 | [40] 1.05 | [41] 1.01 | [42] 0.984 | [43] 1.1 | [44] 1.03 | [45] 0.971 | [46] 0.962 | [47] 1.06 | [48] 1.02 | [49] 1.02 | [50] 1.03 | [51] 1.01 | [52] 1.06 | [53] 1.02 | [54] 1.03 | [55] 1.03 | [56] 0.924 | [57] 1.02 | [58] 1.01 | [59] 1.01 | [60] 1.02 | [61] 1.02 | [62] 1.02 | [63] 1.02 | [64] 1.01 | [65] 1.02 | [66] 1.02 | [67] 1.03 | [68] 1.02 | [69] 1.08 | [70] 1.03 | [71] 1.09 | [72] 1.03 | [73] 1.01 | [74] 1.01 | [75] 1.03 | [76] 1.03 | [77] 1.01 | [78] 1.08 | [79] 1.02 | [80] 1 | [81] 1.06 | [82] 1.02 | [83] 0.994 | [84] 0.934 | [85] 0.996 | [86] 1.02 | [87] 1.02 | [88] 1.02 | [89] 1.02 | [90] 0.974 | [91] 1.01 | [92] 1.03 | [93] 1.02 | [94] 1.04 | [95] 1.01 | [96] 1.02 | [97] 1.03 | [98] 0.985 | [99] 1.02 | [100] 1.08 | [101] 1.03 | [102] 1.02 | [103] 1.02 | [104] 1.04 | [105] 1.1 | [106] 1.01 | [107] 0.981 | [108] 0.938

Cc1scc2c1N(C(=O)CN1CCN(C)CC1)c1ccccc1NC2=O
inactive: locus YAL013W, strain DEP1, active compounds read low 0.967 | [1] 0.984 | [2] 0.972 | [3] 0.939 | [4] 0.985 | [5] 0.963 | [6] 0.989 | [7] 0.947 | [8] 0.954 | [9] 0.972 | [10] 0.958 | [11] 0.954 | [12] 0.975 | [13] 1 | [14] 0.971 | [15] 0.969 | [16] 0.956 | [17] 0.967 | [18] 0.948 | [19] 0.922 | [20] 0.941 | [21] 0.998 | [22] 0.94 | locus YDR195W, strain ref2 0.899 | [23] 0.974 | [24] 0.943 | [25] 0.955 | [26] 0.984 | [27] 1.01 | [28] 0.976 | [29] 0.957 | [30] 0.96 | [31] 1 | [32] 0.974 | [33] 0.967 | [34] 0.965 | [35] 0.939 | [36] 0.95 | [37] 0.943 | [38] 0.978 | [39] 0.947 | [40] 0.966 | [41] 0.965 | [42] 0.996 | [43] 0.967 | [44] 0.966 | [45] 1.08 | [46] 1.1 | [47] 0.942 | [48] 0.965 | [49] 0.96 | [50] 1.11 | [51] 0.952 | [52] 0.948 | [53] 0.961 | [54] 0.995 | [55] 0.949 | locus YJL187C, strain SWE1, active compounds read low 0.968 | [56] 0.962 | [57] 0.979 | [58] 0.981 | [59] 0.96 | [60] 0.977 | [61] 0.968 | [62] 0.949 | [63] 0.968 | [64] 0.977 | [65] 0.977 | [66] 0.995 | [67] 0.963 | [68] 0.962 | [69] 1 | [70] 0.98 | [71] 0.948 | [72] 0.945 | [73] 0.962 | [74] 0.964 | [75] 0.952 | [76] 0.948 | [77] 0.982 | [78] 0.967 | [79] 0.972 | locus YMR263W, strain SAP30, active compounds read low 0.989 | [80] 0.981 | [81] 0.979 | [82] 1 | [83] 1.02 | [84] 0.938 | [85] 0.979 | [86] 0.973 | [87] 1.02 | [88] 0.964 | [89] 0.967 | [90] 0.972 | [91] 0.962 | [92] 0.972 | [93] 0.984 | [94] 0.958 | [95] 0.995 | [96] 0.982 | [97] 0.948 | [98] 1.05 | [99] 0.965 | [100] 0.866 | [101] 0.974 | [102] 0.985 | [103] 0.962 | [104] 0.957 | [105] 0.936 | [106] 0.979 | [107] 1 | [108] 1.1
